Source: PubChem BioAssay
“And” between values parts separate entries of the source, which are not always exact repeats. Equal values may be shown once. The source made the active and inactive calls.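 How the source made its calls, unless noted: active means normalized viability below 100% at a tested concentration; inactive means the rest.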

What was measured:
[1] = viability loss with induced miR-34 in A549 – imaging, A549 dox-inducible miR-34, nuclei and caspase counts, primary screen (AID 1347080;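 active means compounds whose cell count with miR-34 switched on is under 0.7 times the count with it off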); details: A549 miR-34 inducible, Hoechst nuclei count, 48 h
[2] = MELAS cybrid and Rieske KO viability enhancers – cell-based, MELAS cybrids, Rieske KO mouse fibroblasts, CellTiter-Glo, primary screen (AID 1508586;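 active means mean z-score across replicates of 1.96 or higher in either the MELAS or the Rieske mutant cell line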;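 further: z relative to plate mean and SD of compound and empty wells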); details: low glucose
[3] = galactose survival enhancers in mitochondrial complex I cybrids – cell-based, galactose medium, ATP luminescence, primary screen (AID 1645843;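 active means z-score of at least 1.8 in each of two replicates, scored against plate mean and spread of sample wells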;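 further: positive z means more ATP and so rescue of galactose-driven cybrid death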); details: complex I mutant cybrid cells, 72 h, stronger effect = higher value
[4] = P. berghei load reduction in hepatocytes – cell-based, HepG2, luciferase luminescence, HepG2 viability, primary screen (AID 624349; in the data active means parasite load remaining mostly below about 12%, no sharp cut-off; inactive means mostly above about 10%;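 further: 100% = mean of DMSO negative control wells on the same plate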); details: P. berghei liver stage in HepG2, luciferase luminescence, concentration not given here; parasite load remaining: stronger effect = lower value; viability: measured here: HepG2 viability without parasites
[5] = molecular target: NAD(+) hydrolase SARM1 (Homo sapiens) (UniProt Q6SZW1); assay: blocking NAD cleavage by SARM1 SAM-TIR – cell lysate, NAD-Glo luminescence (AID 1508614;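 active means compound whose remaining NAD level is above about 45 nM, limit read from the data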); details: SAM-TIR HEK293T lysate NADase, at 1 µM, stronger effect = higher value
Chain of NAD(+) hydrolase SARM1 (Homo sapiens) (Q6SZW1 whole entry, looked up): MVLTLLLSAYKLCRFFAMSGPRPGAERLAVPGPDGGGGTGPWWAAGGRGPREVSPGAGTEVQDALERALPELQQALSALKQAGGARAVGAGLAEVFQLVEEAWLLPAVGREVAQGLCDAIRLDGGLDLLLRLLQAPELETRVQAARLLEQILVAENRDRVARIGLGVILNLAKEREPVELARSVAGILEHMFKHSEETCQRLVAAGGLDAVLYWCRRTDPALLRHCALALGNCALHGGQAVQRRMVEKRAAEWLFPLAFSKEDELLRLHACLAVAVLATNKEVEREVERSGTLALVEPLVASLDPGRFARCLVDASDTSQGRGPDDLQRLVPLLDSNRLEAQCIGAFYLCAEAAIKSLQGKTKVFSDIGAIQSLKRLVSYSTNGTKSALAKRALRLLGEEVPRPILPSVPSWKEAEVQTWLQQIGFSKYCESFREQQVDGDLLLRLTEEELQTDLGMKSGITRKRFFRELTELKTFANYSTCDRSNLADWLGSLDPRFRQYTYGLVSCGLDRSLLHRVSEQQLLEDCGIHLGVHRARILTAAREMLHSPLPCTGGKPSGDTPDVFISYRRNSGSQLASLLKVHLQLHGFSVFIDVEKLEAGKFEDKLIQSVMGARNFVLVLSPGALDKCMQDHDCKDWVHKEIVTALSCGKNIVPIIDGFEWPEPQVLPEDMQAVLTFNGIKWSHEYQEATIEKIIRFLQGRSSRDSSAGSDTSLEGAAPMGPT

[6] = drug combination growth inhibition, ovarian cancer – cell-based, oncology-focused library, rucaparib conditional, profiling panel (AID 1508598); details: patient-derived ovarian cancer cells, CellTiter-Glo viability, 144 h, stronger effect = lower value
[7] = stronger effect = lower value, cell number ratio, induced over uninduced
[8] = measured here: relative caspase fold change +Dox/-Dox
[9] = measured here: total cells with miR-34 induction, stronger effect = lower value
[10] = measured here: total cells without miR-34 induction
[11] = MELAS cybrid survival, CellTiter-Glo 48 h, stronger effect = higher value
[12] = Rieske KO mouse fibroblast survival, CellTiter-Glo 72 h

Cc1cc(-c2cccc3cccnc23)nc(N)n1
fold change [1, 7]: 0.914 (inactive)
fold change [1, 8]: 1.55
cell count [1, 9]: 9030
cell count [1, 10]: 9880
z-score [2, 11]: -0.012 (inactive)
z-score [2, 12]: -0.264
z-score [3]: -0.525 (inactive)

CC(C)(O/N=C(\C(=O)N[C@@H]1C(=O)N2C(C(=O)[O-])=C(C[n+]3ccccc3)CS[C@H]12)c1csc(N)n1)C(=O)O
parasite load remaining [4]: 53.2% (inactive) and 19.3% (inactive)
viability [4]: 114% and 70%
fold change [1, 7]: 0.844 (inactive) and 0.909 (inactive)
fold change [1, 8]: 1.51 and 1.02
cell count [1, 9]: 8430 and 9490
cell count [1, 10]: 9990 and 10400
z-score [2, 11]: -0.0556 (inactive) and 0.494 (inactive)
z-score [2, 12]: -0.289 and -0.00761
remaining NAD [5]: 10 nM (inactive)
z-score [3]: 0.025 (inactive)

CCOC(=O)c1cnc2ccc(-c3cncc(NS(=O)(=O)c4ccccc4)c3)cn12
fold change [1, 7]: 0.888 (inactive)
fold change [1, 8]: 0.323
cell count [1, 9]: 1650
cell count [1, 10]: 1860
z-score [2, 11]: 0.296 (inactive)
z-score [2, 12]: 0.8
viability ([6]; at 0.000305 µM, OCI-C5x cells, with rucaparib 10 µM, 100% = cells with rucaparib alone): 115% (inactive)
viability ([6]; at 0.000305 µM, OCI-C5x cells, without rucaparib): 99.1% (active)
viability ([6]; at 0.000305 µM, OCI-P5x cells, with rucaparib 20 µM, 100% = cells with rucaparib alone): 102% (inactive)
viability ([6]; at 0.000305 µM, OCI-P5x cells, without rucaparib): 99.9% (active)
viability ([6]; at 0.00122 µM, OCI-C5x cells, with rucaparib 10 µM, 100% = cells with rucaparib alone): 121% (inactive)
viability ([6]; at 0.00122 µM, OCI-C5x cells, without rucaparib): 102% (inactive)
viability ([6]; at 0.00122 µM, OCI-P5x cells, with rucaparib 20 µM, 100% = cells with rucaparib alone): 101% (inactive)
viability ([6]; at 0.00122 µM, OCI-P5x cells, without rucaparib): 95.7% (active)
viability ([6]; at 0.00488 µM, OCI-C5x cells, with rucaparib 10 µM, 100% = cells with rucaparib alone): 129% (inactive)
viability ([6]; at 0.00488 µM, OCI-C5x cells, without rucaparib): 105% (inactive)
viability ([6]; at 0.00488 µM, OCI-P5x cells, with rucaparib 20 µM, 100% = cells with rucaparib alone): 107% (inactive)
viability ([6]; at 0.00488 µM, OCI-P5x cells, without rucaparib): 94.6% (active)
viability ([6]; at 0.0195 µM, OCI-C5x cells, with rucaparib 10 µM, 100% = cells with rucaparib alone): 122% (inactive)
viability ([6]; at 0.0195 µM, OCI-C5x cells, without rucaparib): 112% (inactive)
viability ([6]; at 0.0195 µM, OCI-P5x cells, with rucaparib 20 µM, 100% = cells with rucaparib alone): 102% (inactive)
viability ([6]; at 0.0195 µM, OCI-P5x cells, without rucaparib): 94.3% (active)
viability ([6]; at 0.0781 µM, OCI-C5x cells, with rucaparib 10 µM, 100% = cells with rucaparib alone): 91.1% (active)
viability ([6]; at 0.0781 µM, OCI-C5x cells, without rucaparib): 74.3% (active)
viability ([6]; at 0.0781 µM, OCI-P5x cells, with rucaparib 20 µM, 100% = cells with rucaparib alone): 88.7% (active)
viability ([6]; at 0.0781 µM, OCI-P5x cells, without rucaparib): 48.1% (active)
viability ([6]; at 0.313 µM, OCI-C5x cells, with rucaparib 10 µM, 100% = cells with rucaparib alone): 69.7% (active)
viability ([6]; at 0.313 µM, OCI-C5x cells, without rucaparib): 46.2% (active)
viability ([6]; at 0.313 µM, OCI-P5x cells, with rucaparib 20 µM, 100% = cells with rucaparib alone): 66.1% (active)
viability ([6]; at 0.313 µM, OCI-P5x cells, without rucaparib): 23.4% (active)
viability ([6]; at 1.25 µM, OCI-C5x cells, with rucaparib 10 µM, 100% = cells with rucaparib alone): 52.2% (active)
viability ([6]; at 1.25 µM, OCI-C5x cells, without rucaparib): 37% (active)
viability ([6]; at 1.25 µM, OCI-P5x cells, with rucaparib 20 µM, 100% = cells with rucaparib alone): 46.2% (active)
viability ([6]; at 1.25 µM, OCI-P5x cells, without rucaparib): 13.9% (active)
viability ([6]; at 5 µM, OCI-C5x cells, with rucaparib 10 µM, 100% = cells with rucaparib alone): 4.93% (active)
viability ([6]; at 5 µM, OCI-C5x cells, without rucaparib): 22.5% (active)
viability ([6]; at 5 µM, OCI-P5x cells, with rucaparib 20 µM, 100% = cells with rucaparib alone): 14.6% (active)
viability ([6]; at 5 µM, OCI-P5x cells, without rucaparib): 8.51% (active)

CCOc1nc2cccc(C(=O)OCc3oc(=O)oc3C)c2n1Cc1ccc(-c2ccccc2-c2noc(=O)[nH]2)cc1
fold change [1, 7]: 0.946 (inactive)
fold change [1, 8]: 0.471
cell count [1, 9]: 8160
cell count [1, 10]: 8630
z-score [2, 11]: 0.0175 (inactive)
z-score [2, 12]: -0.018
remaining NAD [5]: 10 nM (inactive)

O=C(O)c1ccc2ccccc2n1
fold change [1, 7]: 0.876 (inactive)
fold change [1, 8]: 0.492
cell count [1, 9]: 7890
cell count [1, 10]: 9000
z-score [2, 11]: -1.05 (inactive)
z-score [2, 12]: -0.692
z-score [3]: 0.485 (inactive)
